Screening data: PubChem, National Center for Advancing Translational Sciences (NCATS)
Pf growth 48h: inhibits P. falciparum growth in the first generation, 48 h. 310,000 compounds, 5.9% hits. P. falciparum luciferase growth in erythrocytes, 48 h. Potency, µM (doses to about 28.7 µM), for inactives: top-dose activity change, negative = inhibition, most hits filed as inhibitors. AID 504832; note: potency is the fitted concentration of half-maximal effect; % is set by controls: 0 for no effect and ±100 for the full control effect
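Erythrocytes infected with P. falciparum carrying an integrated firefly luciferase reporter (2% hematocrit, 0.1% parasitemia final) were exposed to compounds in RPMI 1640 with 0.5% Albumax at 37 C, 5% CO2. Growth inhibition was scored as reduced luminescence.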
Cycloheximide cs: counter-screen hit for Shiga toxin inhibitors, cycloheximide; AID 2314; max response, %; cell reporter, cycloheximide protein synthesis inhibition counterscreen; 300,000 compounds, 12% hits; in the data active = max response mostly above about 13%, no sharp cut-off; inactive = mostly below about 14%; note: read at 38.3 µM for the half of the compounds with a filed dose; 0% is about no effect
Shiga toxin inh: inhibitors of Shiga toxin in Vero cells. Vero cells, Shiga toxin protein synthesis inhibition reporter. inhibition, % at 38.7 µM. 290,000 compounds, 9.2% hits. AID 2315; in the data active = inhibition mostly above about 28%, no sharp cut-off; inactive = mostly below about 43%; note: 0% is about no effect
HCMV antiviral: human cytomegalovirus inhibition; HFF cells, HCMV-luciferase reporter, 72 h; active compounds read low; activity change, negative = inhibition, % at 57.5 µM; 410,000 compounds, 4.5% hits; AID 1259415; in the data active = activity change below about -60%; inconclusive = no clear call, values can overlap the other calls; inactive = above about -39%; note: % is set by controls: 0 for no effect and ±100 for the full control effect
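Steps: HFFs plated, 16 h 37C; compounds added; HCMV-luciferase added to MOI 1 PFU/cell; 72 h 37C; OneGlo reagent, 5 min room temperature; luminescence read, normalized to controls.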
Pf growth 96h: inhibits malaria parasite growth, 96 h | P. falciparum luciferase reporter growth, 96 h | Potency, µM (top dose mostly 28.7 µM), for inactives: at the top dose activity change, negative = inhibition, hits mostly inhibitors | 320,000 compounds, 6.9% hits | AID 504834; note: potency is the fitted concentration of half-maximal effect; % is set by controls: 0 for no effect and ±100 for the full control effect
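Parasite growth measured via integrated firefly luciferase reporter in P. falciparum. Infected erythrocytes at 2% hematocrit, 0.05% parasitemia final were treated 96 hours at 37 C under 5% CO2, and luminescence was read.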
HCV inhibitor: blocks hepatitis C virus; Huh7.5.1 HCVcc-Cre infection, luciferase reporter, 44 h; Potency, µM (top dose mostly 41.8 µM), without a hit: at the top dose activity change, negative = inhibition, hits mostly inhibitors; 340,000 compounds, 3.4% hits; AID 651820; note: potency is the fitted concentration of half-maximal effect; % is set by controls: 0 for no effect and ±100 for the full control effect
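1,000 cells/well; 4 h culture; + compound; + HCVcc-Cre (~0.5 moi); 44 h; luciferase substrate, RT 15 min; read 15 sec.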
The depositor's hits bear a star; i = inactive; ? = inconclusive; . = no result shown; [ ] = remark or other dose. The list is not random: actives were taken first. Their share in the collection is about 21%. Unless noted, calls come from the whole dose curve; as a rule, active = well fitted inhibition curve with a large enough effect; inconclusive = small, poorly fitted or top-dose-only effect, or another doubt; inactive = no such curve, though single readings can be large or run the other way.

SMILES	Pf growth 48h	Cycloheximide cs	Shiga toxin inh	HCMV antiviral	Pf growth 96h	HCV inhibitor
CCOC(=O)c1scc(-c2ccc(C)cc2)c1S(=O)(=O)Nc1ccc(OC)c(Cl)c1	.	.	.	6.6	.	.
Cc1ccccc1CN1CCN(CC(=O)NCCCN2CCN(c3ccc(F)cc3)CC2)C1=O	?	-5.0	-18.0	-17.6	27.1%	10µM*
O=C(NNC(=O)c1cc(-c2ccccc2)nn1-c1ccccc1)c1ccccc1	17.2%	8.5*	13.1	-20.2	27.8%	13.9%
COc1ccc(OCc2cc(C(=O)NCC(C)(C)N3CCOCC3)no2)c(Cl)c1	?	19.9	36.1*	7.6	0.0%	?
O=C(O)C1Nc2c(Cl)cc(Cl)cc2C2C=CCC12 (centres undefined)	14.4%	-3.4	-15.5	.	?	3.1%
COc1ccc2c(c1)[C@@H](NC(C)=O)[C@H](C)[C@@H](c1ccccc1)N2C(=O)Nc1ccc(C(F)(F)F)cc1	.	.	.	-26.6	.	.
CCOc1ccc(/C=N/Nc2nc(N3CCCC3)nc(N3CCCC3)n2)cc1OC	10.4µM*	0.5	-17.1	20.4	?	-26.6%
COc1ccc(-n2nnnc2SCC#CCO)cc1	-6.1%	-1.5	-20.2	-7.8	0.465µM*	-24.7%
O=C(O)c1cn(-c2ccccc2)nc1-c1cccnc1	.	4.3	6.5	11.8	.	9.5%
C/C=C(\C)C(=O)Nc1cccc(C2=NOC3(C2)C[C@H](C(N)=O)N(C(=O)CC#N)C3)c1 (some centres undefined)	7.3%	-0.7	-2.0	10.1	7.0%	-6.0%
COc1ccc(CNC(=O)C2COc3ccccc3O2)c(OC)c1 (centres undefined)	-6.0%	30.5*	103.1*	23.4	-1.4%	-5.9%
O=S(=O)(N1CCCCC1)n1c(Cc2ccccc2)nc2ccccc21	11.7µM*	8.3	-3.1	-36.5	.	-0.2%
Cn1c(/C=C/c2cccc([N+](=O)[O-])c2)nc2ccccc2c1=O	14.8%	-1.6	-14.4	-61.2*	?	-15.4%
COc1cccc(/C=C/c2ccccn2)c1O	246.9%	49.8*	110.2*	84.4	i	-23.0%
O=C(CSCC(=O)N1CCOCC1)Nc1nc(-c2ccc3c(c2)OCO3)cs1	.	33.2*	34.6	95.3	-24.4%	-21.8%
COc1ccc(C2=CC(=O)C[C@H](CN3C(=O)c4ccccc4C3=O)N(C(=O)OC(C)(C)C)O2)cc1	.	.	.	7.7	.	-12.8%[8.37 µM]
COc1ccc(CC(=O)OCC(=O)Nc2ccc3c(c2)OCO3)cc1	6.0%	1.7	20.5	-13.3	27.6%	3.3%
CC(C)CS(=O)(=O)c1oc(-c2ccc(F)cc2)nc1S(=O)(=O)c1ccccc1	.	.	.	-99.8*	.	.
CS(=O)(=O)N(CC(=O)NC1CC2CCC1C2)c1cccc(C(F)(F)F)c1 (centres undefined)	-13.2%	-1.2	-14.5	-103.0*	?	8.7%
CCCS(=O)(=O)c1c(S(=O)(=O)CCC)c2c(N)cccn2c1C(=O)c1ccc(OC)cc1	?	0.6	-4.5	?	-1.0%	25.1µM*
Nc1cc2c(cc1Cl)-c1ccc(Cl)cc1C2	.	.	.	32.6	.	?
CCc1cnc2c(c1SCC(=O)Nc1ccc(C)cc1C)c(=O)n(C)c(=O)n2C	.	.	.	2.1	.	.
O=C(Cn1nnc(-c2cccs2)n1)N1CCOCC1	9.6%	16.5	15.9	-16.0	9.28µM*	26.0%
COc1ccc(C(=O)NCC(c2ccc3c(c2)OCO3)N2CCN(c3ccc(F)cc3)CC2)cc1 (centres undefined)	.	.	.	-1.7	.	.
O=C1CC[C@@H](CN(Cc2ccccn2)Cc2nc(Cc3ccccc3)no2)N1	5.2%	-2.1	-6.7	0.6	16.5µM*	8.0%
SMILES	Pf growth 48h	Cycloheximide cs	Shiga toxin inh	HCMV antiviral	Pf growth 96h	HCV inhibitor
COc1ccc(-c2cc3ccc(O)c(CN4CCC(C)CC4)c3oc2=O)cc1OC	.	.	.	19.5	.	.
Cn1c2ccccc2c(=O)c2ccc(F)cc21	-24.6%	15.7*	18.1	-29.7	?	-17.0%
O=C(c1ccc2c(c1)N(Cc1ccc(Cl)cc1)C(=O)c1ccccc1S2(=O)=O)N1CCC(Cc2ccccc2)CC1	.	.	.	-19.7	.	.
COc1ccc([C@H]2CC(=O)C=C(c3cccc(OC(F)(F)F)c3)C2)cc1	?	.	.	-35.8	41.3%	28.9%
Cc1ccc(-n2cc(C(=O)OCc3ccc(Cl)cc3)c3ccccc3c2=O)cc1	.	.	.	12.9	.	.
O=C(O)CNC(=O)C(c1ccccc1)c1ccccc1	13.1µM*	3.1	1.8	-16.9	-22.7%	18.3%
Clc1ccc(-n2cccc2CN2CCc3c([nH]c4ccccc34)C2c2ccccn2)nc1 (centres undefined)	9.28µM*	-0.9	1.9	-24.3	10.4µM*	-15.6%
Cc1sc(-n2c(C)ccc2C)c(C#N)c1C	-21.7%	-2.4	-9.5	21.1	10.4µM*	23.2%
S=C(NCc1ccc2c(c1)OCO2)Nc1ccc2nsnc2c1	13.5%	15.2*	36.5	-66.3*	10.6%	?
Cc1nc(-c2ccc(Cl)cc2)sc1CCNC(=O)C(=O)Nc1ccc(F)cc1F	.	.	.	47.3	.	.
Cc1cccc(C)c1OCC(=O)N/N=C/c1cc2c(cc1[N+](=O)[O-])OCO2	.	-1.0	-9.6	-13.1	?	-23.3%
NC(=O)c1ccc[n+](CC(=O)c2ccc(Br)cc2)c1	-3.3%	6.6	13.1	11.7	4.7%	8.5%
CCOC(=O)N1CCN(C(=O)Nc2ccc3nc(-c4ccccn4)c(-c4ccccn4)nc3c2)CC1	-11.9%	0.6	-3.0	-2.4	-13.1%	-21.7%
CCCc1cc(=O)oc2cc(C)cc(OCC(=O)Nc3ccc(CN4CCOCC4)cc3)c12	?	1.0	-1.7	-37.8	8.28µM*	?
CCOc1ccccc1NC(=O)CSc1nc2cc(OC)c(OC)cc2c2nc(CCn3c(C)nc4ccccc43)nn12	.	.	.	-92.7*	.	.
Cc1cccc(Cn2cccc(C(=O)Nc3nc4ccccc4s3)c2=O)c1	.	.	.	-5.8	.	.
CN1C(=O)c2cccc3c(S(=O)(=O)Nc4ccccc4F)ccc1c23	-0.8%	-4.4	5.7	222.3	36.5%	-1.4%
Cc1onc(-c2ccccc2)c1C(=O)NCC1COc2ccccc2O1 (centres undefined)	27.8%	8.3	-16.2	-28.6	.	2.4%
O=C1CC(O)C(Cc2ccccc2)N1 (centres undefined)	.	.	.	-1.9	.	.
C=CCc1cccc2cc(-c3nc4ccc(C(=O)O)cc4[nH]3)c(=O)oc12	.	.	.	57.0	.	.
O=[N+]([O-])c1ccc(N2CCN(c3ccc([N+](=O)[O-])cc3CO)CC2)c(CO)c1	?	-3.2	2.6	-66.1*	?	3.16µM*
CC1CCC(NC(=O)CNC(=O)Cc2cccc3ccccc23)CC1 (centres undefined)	-3.1%	0.7	1.4	-36.7	14.5%	-20.7%
c1coc(-c2ccnc3nc(-n4cccc4)nn23)c1	10.4µM*	5.5	-5.7	-10.4	?	?
